# Data from ChEMBL document CHEMBL4888484, “Replenishing the malaria drug discovery pipeline: Screening and hit evaluation of the MMV Hit Generation Library 1 (HGL1) against asexual blood stage Plasmodium falciparum ,using a nano luciferase reporter read-out” (2022).
# The campaign covered roughly 4,800 compounds. About 420 (8.8%) showed an effect of 50% or more. For the sample, strong results were picked, then their nearest neighbours and some compounds at random.
# System: Plasmodium falciparum
# Test: Confirmatory screen in NF54 nanoGlo assay, in single point, at 2uM, 72h
# Type: functional, Erythrocyte
# Settings: timepoint 72 hour
row,SMILES,% Inhibition
1,O=C1CCCC1C(c1ccccc1)N(C1=NS(=O)(=O)c2ccccc21)c1ccccc1 (stereo not given),-10%
2,Cc1ccc(NC(=O)CN2CCC3(CC2)NC(c2ccc(OC(F)(F)F)cc2)=NO3)c(C)c1,-5%
3,Cc1[nH]ccc(=O)c1Cc1c(Cl)cccc1Cl,-16%
4,CCCn1cc(CNc2nnc(C(C)(C)C)o2)cn1,-5%
5,CC(C(=O)Nc1ncccn1)N1CCCC1Cn1cccn1 (stereo not given),-4%
6,Brc1cncnc1NC1CC1,2%
7,Clc1ccc(C[n+]2ccc(-c3nc4ccccc4o3)cc2)c(Cl)c1,58%
8,COc1cccc(-c2ccc(=O)n(CCC(=O)N3CCN(Cc4ccc5c(c4)OCO5)CC3)n2)c1,1%
9,Cc1nn(C)c(Cl)c1CNCc1ccc(N2CCCCC2)nc1,-10%
10,CCn1cc2c(n1)c(=O)n(Cc1ccc(C)cc1)c(=O)n2CC(=O)Nc1ccc(C)cc1C,-10%
11,Cc1cccc(Cc2c(C)nn(-c3nc(C)cc(C)n3)c2O)c1,-18%
12,Clc1cccc(CNc2cc(-c3ccco3)n[nH]2)c1,-7%
13,O=C(c1ccccc1Cl)N1CCC[C@H](n2cnc3ccccc3c2=O)C1,18%
14,CC(C(=O)Nc1cc(F)ccc1F)N1CCCC(c2nncn2C(C)C)C1 (stereo not given),-3%
15,CC(C)CN(CC(C)(C)C)C(=O)c1cc[nH]n1,-6%
16,COc1cccc(S(=O)(=O)N2CCC(OCCOc3ccccc3)CC2)c1,0%
17,O=C(Cc1c(Cl)cccc1Cl)N1CC[C@]2(CCOC2)C1,-8%
18,CCc1ccc(NC(=O)[C@H](C)N2CCC(NS(=O)(=O)c3cccs3)CC2)cc1,70%
19,Cc1cccc(N2CCN(C(=O)c3ccc4c(c3)C(=O)N(c3cc(C)on3)C4=O)C[C@@H]2C)c1,-3%
20,CCOc1cccc(-c2ccc3nc(-c4cccc(OC)c4)c(CCC(=O)NCCN4CCCC4)n3c2)c1,61%

row,SMILES,% Inhibition
1,Cc1csc(C(C)(C)NC(=O)NCCC2=CCCC2)n1,-3%
2,O=C(c1cnc(Nc2nc3ccccc3o2)nc1)N1CCN(c2ccccc2)CC1,0%
3,CN1CCC(N2CCC(CN(Cc3ccncc3)Cc3c(F)cccc3Cl)CC2)CC1,23%
4,O=C(c1cc(-c2ccncc2)on1)N1CCOC2(CCCCCC2)C1,-6%
5,COc1cc(C(=O)Nc2ccc3sc(NC(=O)c4cc(OC)c(OC)c(OC)c4)nc3n2)cc(OC)c1OC,56%
6,COc1ccc(NC(=O)[C@@H](C)C2CCOCC2)cc1,-6%
7,Cc1ccc(C(=O)N2CCCC23CCC3)nn1,-11%
8,CCc1ccccc1NC(=O)c1sccc1S(=O)(=O)N1CCc2ccccc2C1,2%
9,CNc1nc(NCc2ccccc2)nc2ccccc12,78%
10,CCCn1c(C)ccc(-c2noc(CCC(=O)NC3CCCC3)n2)c1=O,-6%
11,CC(C)CCNC(=O)c1cnn2c3c(cnc12)CCCC3,-6%
12,Oc1cccc(CN2CCC3(CC2)C[C@H](c2ccccc2)CN(C2CC2)C3)c1,31%
13,Cc1cc(C)n(C(=O)CNC(=O)c2ccccn2)n1,2%
14,C[C@@H](C1CC1)N(C1CC1)S(=O)(=O)c1ccc(F)cc1F,-2%
15,COc1ccccc1CNCCNC(=O)c1ccncc1,8%
16,COc1ccc(C)cc1-n1ccc(C(=O)N2CCCc3c(C(N)=O)cccc32)n1,-11%
17,c1ccc2oc(N3CCCCCCC3)nc2c1,-5%
18,CC12CN(S(=O)(=O)c3ccc4c(c3)OCCO4)C3(C(=O)OCc4ccccc4)CC1CCC23C (stereo not given),59%
19,O=C(NCc1ccco1)[C@H]1CCCN(c2nc3ccccc3n(Cc3ccccc3)c2=O)C1,4%
20,c1ccc(CC2=NCCc3ccccc32)cc1,65%
